# Inconclusive results are not listed. Calls of active or inactive are those of the source. The calls were made as follows, unless noted: active = hit-call score of the fitted dose curve at least 0.9, where 1 is the maximum; inconclusive = response in the unintended direction; inactive = score below 0.9.
# Columns and labels:
# [1] = CPHEA_Stoker_NIS_Cytotoxicity: Cytotoxicity Assessment for CPHEA's Radioactive Iodide Uptake (RAIU) Assay for Sodium/Iodide Symporter (NIS) Inhibition, Stoker and Laws Labs (AID 2283897);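 as to AC50: active means loss of ATP signal versus DMSO meaning cytotoxicity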
# Procedure, shortened: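 ATP luminescence (Cell Titer Glo) measured viability, with loss of signal normalized to DMSO controls. Cells: hNIS-HEK293T-EPA, seeded 40 hours prior. Dosing: 0.001–100uM, 2 hours, room temperature, uptake buffer pH 7.4.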
# [2] = ATG_XTT_Cytotoxicity_XSP2: Cytotoxicity Assessment in the Attagene TRANS-FACTORIAL Multi-Species (XSP2) HepG2 Assay (AID 2283837)
# Procedure, shortened: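 XTT-based cell number read-out in human HepG2 liver cells carrying transfected reporter units, measured 24 h after chemical dosing. Activity is signal loss versus DMSO baseline.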
# [3] = molecular target: human Thyroid hormone Receptor alpha (TRa), THRA (gene 7067) (UniProt P10827); test: ATG_hTRa_XSP2: Attagene TRANS-FACTORIAL Multi-Species (XSP2) HepG2 Assay for human Thyroid hormone Receptor alpha (TRa) (AID 2283838)
# Chain of human Thyroid hormone Receptor alpha (TRa), THRA (gene 7067) (P10827 whole entry, looked up, the tested form may be a part): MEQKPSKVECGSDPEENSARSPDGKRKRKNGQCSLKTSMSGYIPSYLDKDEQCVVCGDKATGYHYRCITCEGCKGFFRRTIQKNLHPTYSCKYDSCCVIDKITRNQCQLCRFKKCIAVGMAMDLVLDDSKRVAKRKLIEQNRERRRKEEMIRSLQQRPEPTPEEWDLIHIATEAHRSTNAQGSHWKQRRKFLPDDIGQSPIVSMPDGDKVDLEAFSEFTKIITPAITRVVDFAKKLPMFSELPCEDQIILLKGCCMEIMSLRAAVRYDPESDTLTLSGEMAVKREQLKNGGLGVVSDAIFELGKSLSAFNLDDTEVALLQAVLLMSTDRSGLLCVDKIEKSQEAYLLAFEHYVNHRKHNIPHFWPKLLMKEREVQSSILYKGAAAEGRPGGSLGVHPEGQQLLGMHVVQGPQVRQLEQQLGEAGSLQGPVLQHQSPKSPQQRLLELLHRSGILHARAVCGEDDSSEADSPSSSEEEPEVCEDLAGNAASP
# Procedure, shortened: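 Reporter transcripts were read by RT-PCR with fluorescent primer extension, HpaI digestion and capillary electrophoresis. These came from HepG2 cells carrying multiplexed TRa-Gal4 TRANS constructs, harvested 24 hours after dosing. The medium also held 6-alpha-fluorotestosterone (3 nM) and norgestrel (1.5 nM), and increases were fitted against DMSO.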
# [4] = molecular target: frog Thyroid hormone Receptor alpha (TRa), thra-a (gene 397942) (UniProt P15204); test: ATG_frTRa_XSP2: Attagene TRANS-FACTORIAL Multi-Species (XSP2) HepG2 Assay for frog Thyroid hormone Receptor alpha (TRa) (AID 2283839)
# Chain of frog Thyroid hormone Receptor alpha (TRa), thra-a (gene 397942) (P15204 whole entry, looked up, the tested form may be a part): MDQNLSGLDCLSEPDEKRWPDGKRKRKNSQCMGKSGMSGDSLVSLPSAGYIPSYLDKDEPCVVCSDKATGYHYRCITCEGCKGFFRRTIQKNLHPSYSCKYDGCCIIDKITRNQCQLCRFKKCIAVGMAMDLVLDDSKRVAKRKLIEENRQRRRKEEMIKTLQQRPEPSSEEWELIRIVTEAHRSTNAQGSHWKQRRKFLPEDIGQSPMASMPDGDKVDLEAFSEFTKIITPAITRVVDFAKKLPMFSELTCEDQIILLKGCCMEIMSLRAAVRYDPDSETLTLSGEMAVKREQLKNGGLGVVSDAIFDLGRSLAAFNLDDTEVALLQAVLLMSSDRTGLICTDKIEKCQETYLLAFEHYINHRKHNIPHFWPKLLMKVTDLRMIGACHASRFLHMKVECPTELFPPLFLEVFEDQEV
# Procedure, shortened: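 Chimeric frog TRα-GAL4 activity in human liver cells measures reporter transcript induction 24 h post-dose. Detection uses RT-PCR, HpaI-digested labelled products and fluorescence capillary electrophoresis; DMSO serves as negative control.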
# [5] = molecular target: human Thyroid hormone Receptor beta (TRb), THRB (gene 7068) (UniProt P10828); test: ATG_hTRb_XSP2: Attagene TRANS-FACTORIAL Multi-Species (XSP2) HepG2 Assay for human Thyroid hormone Receptor beta (TRb) (AID 2283840);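 also: actives raise reporter mRNA so potency reflects agonist-like gain of signal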
# Chain of human Thyroid hormone Receptor beta (TRb), THRB (gene 7068) (P10828 whole entry, looked up): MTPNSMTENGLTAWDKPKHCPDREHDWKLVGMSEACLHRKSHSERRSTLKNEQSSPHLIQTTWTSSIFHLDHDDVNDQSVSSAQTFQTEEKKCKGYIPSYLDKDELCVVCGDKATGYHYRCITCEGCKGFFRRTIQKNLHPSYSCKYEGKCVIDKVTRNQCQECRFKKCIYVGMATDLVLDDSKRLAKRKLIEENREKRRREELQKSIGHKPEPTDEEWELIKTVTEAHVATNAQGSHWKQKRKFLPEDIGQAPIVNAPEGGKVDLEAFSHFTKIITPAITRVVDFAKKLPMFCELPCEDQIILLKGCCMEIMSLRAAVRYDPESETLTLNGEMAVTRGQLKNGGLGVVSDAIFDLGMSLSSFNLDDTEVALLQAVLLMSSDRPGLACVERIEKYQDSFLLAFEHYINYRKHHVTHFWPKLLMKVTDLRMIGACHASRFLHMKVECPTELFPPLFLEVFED
# Procedure, shortened: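 Gain-of-signal reporter transcription, referenced to DMSO, was measured in transiently transfected HepG2 after 24 h exposure; labeled RT-PCR products were resolved by capillary electrophoresis. Assay medium included 3 nM 6-alpha-fluorotestosterone and 1.5 nM norgestrel.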
# [6] = test system: Sodium/Iodide Symporter (NIS), SLC5A5 (gene 6528); test: CPHEA_Stoker_NIS_Inhibition_RAIU: CPHEA's Radioactive Iodide Uptake (RAIU) Assay for Sodium/Iodide Symporter (NIS) Inhibition, Stoker and Laws Labs (AID 2283841)
# Procedure, shortened: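 Iodide uptake through human NIS is measured in an engineered HEK293T line. Cells take up 125I (329pM final) for 2 hours at room temperature alongside chemicals at 0.001–100uM. Retained radioactivity is counted, and the signal is expressed against DMSO controls.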
# [7] = molecular target: PGR (gene 5241) (UniProt P06401); test: TOX21_PR_BLA_Followup_Antagonist_ratio: Tox21 HEK293 Progesterone Receptor (PR) Antagonism Beta-lactamase Follow-Up Assay, Ratio (AID 2283934);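 also: PR-UAS-bla HEK293T cells stimulated with 1 nM R5020 agonist for 16 hr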
# Chain of PGR (gene 5241) (P06401 whole entry, looked up): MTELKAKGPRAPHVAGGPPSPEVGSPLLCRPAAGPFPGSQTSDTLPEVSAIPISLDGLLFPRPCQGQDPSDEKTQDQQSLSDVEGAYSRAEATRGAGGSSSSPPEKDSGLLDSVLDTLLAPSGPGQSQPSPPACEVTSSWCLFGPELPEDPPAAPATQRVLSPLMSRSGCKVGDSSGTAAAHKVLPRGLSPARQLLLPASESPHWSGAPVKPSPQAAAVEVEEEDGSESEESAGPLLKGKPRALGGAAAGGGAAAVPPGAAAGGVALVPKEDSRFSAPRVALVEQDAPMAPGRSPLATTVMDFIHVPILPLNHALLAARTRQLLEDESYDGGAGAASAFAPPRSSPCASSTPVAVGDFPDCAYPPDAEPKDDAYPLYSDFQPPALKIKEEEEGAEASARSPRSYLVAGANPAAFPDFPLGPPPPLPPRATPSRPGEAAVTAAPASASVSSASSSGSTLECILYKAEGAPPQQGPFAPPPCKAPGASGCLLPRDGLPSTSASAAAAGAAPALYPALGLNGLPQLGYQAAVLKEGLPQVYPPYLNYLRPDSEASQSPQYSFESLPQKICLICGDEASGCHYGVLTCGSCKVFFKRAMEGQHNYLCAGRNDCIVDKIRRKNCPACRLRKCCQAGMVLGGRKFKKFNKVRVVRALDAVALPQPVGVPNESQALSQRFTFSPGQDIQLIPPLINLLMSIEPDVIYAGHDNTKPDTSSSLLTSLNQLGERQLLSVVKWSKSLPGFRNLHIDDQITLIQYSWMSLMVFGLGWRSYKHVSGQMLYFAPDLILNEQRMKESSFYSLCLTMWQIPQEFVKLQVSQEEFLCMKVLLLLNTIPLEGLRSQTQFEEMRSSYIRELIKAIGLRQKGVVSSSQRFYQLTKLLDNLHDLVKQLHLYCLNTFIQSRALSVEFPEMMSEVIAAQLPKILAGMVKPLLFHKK
# Procedure, shortened: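 Cells are plated, rested 6 hr, then dosed with test compound in DMSO and challenged with 1 nM promegestone. After 16 hr incubation, substrate loading for 2 h at room temperature precedes fluorescence reading; viability is measured in the same wells.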
# [8] = TOX21_PR_BLA_Followup_Agonist_viability: Viability Assessment in the Tox21 HEK293 Progesterone Receptor (PR) Agonism Beta-lactamase Follow-Up Assay (AID 2283935);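 also: signal loss means lower viability so actives are cytotoxic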
# Procedure, shortened: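 Cells were plated in medium with 2% charcoal-stripped FBS and rested 6 hr. Compounds in DMSO were then added for 16 hr at 37C, followed by the FRET substrate step and CellTiter-Glo luminescence after 30 min.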
# [9] = TOX21_PR_BLA_Followup_Antagonist_viability: Viability Assessment in the Tox21 HEK293 Progesterone Receptor (PR) Antagonism Beta-lactamase Follow-Up Assay (AID 2283936);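 also: cells exposed to compound with R5020 agonist for 16 h; hits lower the luminescence signal meaning cytotoxicity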
# Procedure, shortened: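 PR-UAS-bla HEK293T cells in medium with 2% charcoal-stripped FBS were treated with compounds plus R5020 for 16 hr at 37C. After the beta-lactamase read, CellTiter-Glo was added to the same wells and luminescence read after 30 min at room temperature.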
# [10] = molecular target: PGR (gene 5241) (UniProt P06401); test: TOX21_PR_LUC_Followup_Antagonist: Tox21 HEK293 Progesterone Receptor (PR) Antagonism Luciferase Follow-Up Assay (AID 2283938);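 also: curve fitted upward as signal gain over DMSO baseline despite antagonist label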
# Procedure, shortened: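 Luciferase reporter in HEK293-PR-A-luc cells: 16 h compound treatment at 37C, ONE-Glo luminescence detection, DMSO as negative control and baseline.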
# [11] = CEETOX_H295R_OHPREG_noMTC: CeeTox H295R High-throughput Steroidogenesis Assay for OH-Pregnenolone (OHPREG), maximum tolerated concentration (MTC) filtered results only (AID 2283912; active = hit-call score of the fitted dose curve at least 0.9, where 1 is the maximum; inactive = score below 0.9); conditions: actives raise or lower the signal
# Procedure, shortened: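 H295R; 10 uM forskolin 48 h pre-stim; test cpd in DMSO (0.1% final) 48 h; media MTBE-extracted, HPLC-MS/MS for OH-pregnenolone; bidirectional fit vs DMSO; no MTC (MTT) filtering.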
# [12] = CEETOX_H295R_OHPROG_noMTC: CeeTox H295R High-throughput Steroidogenesis Assay for OH-Progesterone (OHPROG), maximum tolerated concentration (MTC) filtered results only (AID 2283914; active = hit-call score of the fitted dose curve at least 0.9, where 1 is the maximum; inactive = score below 0.9); conditions: actives raise or lower the signal
# Procedure, shortened: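 Medium hormone measured by reverse-phase C18 HPLC with positive electrospray MS/MS after MTBE liquid-liquid extraction. Cells had 48 h forskolin (10 uM) prestimulation, then 48 h chemical dosing. Gain or loss of signal fitted relative to DMSO baseline.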
# [13] = CEETOX_H295R_PROG_noMTC: CeeTox H295R High-throughput Steroidogenesis Assay for Progesterone (PROG), maximum tolerated concentration (MTC) filtered results only (AID 2283920; active = hit-call score of the fitted dose curve at least 0.9, where 1 is the maximum; inactive = score below 0.9); conditions: actives raise or lower the signal
# Procedure, shortened: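 Readout: medium progesterone by MTBE extraction, reverse-phase C18 HPLC, ESI-positive MS/MS. Human H295R cells, 10 uM forskolin pretreatment 48 h, chemical 48 h in 0.1% DMSO. Gain or loss fitted against DMSO baseline.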
# [14] = CEETOX_H295R_11DCORT_noMTC: CeeTox H295R High-throughput Steroidogenesis Assay for 11-Deoxycortisol (11DCORT), maximum tolerated concentration (MTC) filtered results only (AID 2283911; active = hit-call score of the fitted dose curve at least 0.9, where 1 is the maximum; inactive = score below 0.9); conditions: actives raise or lower the signal
# Procedure, shortened: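 Forskolin-primed (10 uM, 48 h) H295R adrenal cells are dosed for 48 h at 0.1% DMSO; medium 11-deoxycortisol is quantified by LC-MS/MS against a 7-point standard curve, with activity fitted in both directions versus DMSO.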
# [15] = CEETOX_H295R_ANDR_noMTC: CeeTox H295R High-throughput Steroidogenesis Assay for Androstenedione (ANDR), maximum tolerated concentration (MTC) filtered results only (AID 2283915; active = hit-call score of the fitted dose curve at least 0.9, where 1 is the maximum; inactive = score below 0.9); conditions: actives raise or lower the signal
# Procedure, shortened: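 Androstenedione secreted into medium was measured by LC-MS/MS after MTBE extraction. Human adrenal H295R cells received 10 uM forskolin for 48 h before 48 h chemical exposure (0.1% DMSO). Gain or loss fitted against DMSO, including concentrations above the MTT-derived MTC.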
# [16] = CEETOX_H295R_CORTISOL_noMTC: CeeTox H295R High-throughput Steroidogenesis Assay for Cortisol, maximum tolerated concentration (MTC) filtered results only (AID 2283916; active = hit-call score of the fitted dose curve at least 0.9, where 1 is the maximum; inactive = score below 0.9); conditions: actives raise or lower the signal
# Procedure, shortened: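 H295R human adrenal cells prestimulated 48 h with 10 uM forskolin, then exposed 48 h to chemical in 0.1% DMSO; cortisol in medium quantified by HPLC-MS/MS; bidirectional fit vs DMSO baseline, concentrations not MTT-filtered for MTC.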
# [17] = CEETOX_H295R_CORTIC_noMTC: CeeTox H295R High-throughput Steroidogenesis Assay for Corticosterone (CORTIC), maximum tolerated concentration (MTC) filtered results only (AID 2283917; active = hit-call score of the fitted dose curve at least 0.9, where 1 is the maximum; inactive = score below 0.9); conditions: actives raise or lower the signal
# Procedure, shortened: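 Corticosterone secreted into the medium was measured by reverse-phase C18 HPLC with tandem MS after MTBE extraction. Cells (H295R) had 48 h forskolin (10 uM) stimulation before 48 h chemical exposure; gain or loss of signal was fitted relative to DMSO.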
# [18] = CEETOX_H295R_DOC_noMTC: CeeTox H295R High-throughput Steroidogenesis Assay for DOC, maximum tolerated concentration (MTC) filtered results only (AID 2283918; active = hit-call score of the fitted dose curve at least 0.9, where 1 is the maximum; inactive = score below 0.9); conditions: actives raise or lower the signal
# Procedure, shortened: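 H295R cells prestimulated 48 h with 10 uM forskolin, then exposed 48 h to chemical in 0.1% DMSO. 11-Deoxycorticosterone in medium measured by MTBE extraction and HPLC-MS/MS; bidirectional fit vs DMSO, no MTC filter.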
# [19] = CEETOX_H295R_TESTO_noMTC: CeeTox H295R High-throughput Steroidogenesis Assay for Testosterone (TESTO), maximum tolerated concentration (MTC) filtered results only (AID 2283924; active = hit-call score of the fitted dose curve at least 0.9, where 1 is the maximum; inactive = score below 0.9); conditions: actives raise or lower the signal
# Procedure, shortened: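 Medium testosterone, measured by HPLC-MS/MS after liquid-liquid extraction, was fitted in both directions relative to DMSO without MTC filtering. Adrenal H295R cells received 48 h chemical exposure (0.1% DMSO final) after 48 h forskolin (10 uM) prestimulation; viability by MTT.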
# [20] = molecular target: Thyroid hormone receptor alpha (Rattus norvegicus) + Thyroid hormone receptor beta (Rattus norvegicus) (UniProt P18113+P63059); test: TOX21_TR_LUC_GH3_Agonist_Followup: Tox21 GH3 Thyroid Hormone Receptor Agonism Luciferase Follow-Up Assay (AID 2283939)
# Chain of Thyroid hormone receptor alpha (Rattus norvegicus) + Thyroid hormone receptor beta (Rattus norvegicus) (P63059 whole entry, looked up): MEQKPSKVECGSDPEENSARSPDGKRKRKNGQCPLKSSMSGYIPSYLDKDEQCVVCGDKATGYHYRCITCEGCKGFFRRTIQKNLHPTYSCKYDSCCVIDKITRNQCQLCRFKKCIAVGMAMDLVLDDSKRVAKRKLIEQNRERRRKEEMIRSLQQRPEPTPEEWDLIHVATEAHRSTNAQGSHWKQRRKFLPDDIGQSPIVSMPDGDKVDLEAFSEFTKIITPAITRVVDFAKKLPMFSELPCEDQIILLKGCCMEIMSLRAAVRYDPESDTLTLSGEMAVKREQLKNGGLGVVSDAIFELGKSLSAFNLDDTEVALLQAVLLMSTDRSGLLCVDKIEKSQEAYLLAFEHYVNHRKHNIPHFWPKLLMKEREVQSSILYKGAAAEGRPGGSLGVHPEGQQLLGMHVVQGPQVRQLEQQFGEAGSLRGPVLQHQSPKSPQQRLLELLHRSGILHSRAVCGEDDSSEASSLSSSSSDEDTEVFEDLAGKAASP
# Chain of Thyroid hormone receptor alpha (Rattus norvegicus) + Thyroid hormone receptor beta (Rattus norvegicus) (P18113 whole entry, looked up): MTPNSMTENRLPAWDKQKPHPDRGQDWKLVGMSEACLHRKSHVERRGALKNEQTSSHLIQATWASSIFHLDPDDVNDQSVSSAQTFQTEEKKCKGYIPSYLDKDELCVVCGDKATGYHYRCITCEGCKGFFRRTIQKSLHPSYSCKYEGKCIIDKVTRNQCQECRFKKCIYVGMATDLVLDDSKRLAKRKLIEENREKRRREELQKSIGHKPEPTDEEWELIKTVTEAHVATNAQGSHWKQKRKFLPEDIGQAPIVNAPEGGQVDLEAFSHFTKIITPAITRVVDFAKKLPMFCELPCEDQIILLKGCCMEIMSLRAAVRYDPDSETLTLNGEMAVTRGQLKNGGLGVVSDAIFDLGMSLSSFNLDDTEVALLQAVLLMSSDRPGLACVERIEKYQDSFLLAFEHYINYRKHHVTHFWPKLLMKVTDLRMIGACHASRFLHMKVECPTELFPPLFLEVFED
# Procedure, shortened: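 Agonist-mode confirmatory run: 15 concentrations (5 nM to 92 uM final) on GH3 rat pituitary cells, 24 h at 37C/5% CO2, T3 as positive control. Luminescence read with ONE-Glo after 30 min.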
compound,measurement,setting,value
CC(C)(O)c1coc(S(=O)(=O)NC(=O)Nc2c3c(cc4c2CCC4)CCC3)c1,outcome,[1],inactive
Oc1ccc2c(c1)-c1ccccc1C2,outcome,[2],inactive
same,outcome,[3],inactive
same,outcome,[4],inactive
same,outcome,[5],inactive
CCOC(=O)c1ccc(C2CCC(NC[C@H](O)COc3ccc(O)c(NS(C)(=O)=O)c3)CC2)cc1 (stereo not given in full),outcome,[1],inactive
CCOC(=O)COc1ccc2c(c1)CC(NCC(O)c1cccc(Cl)c1)CC2 (stereo not given),outcome,[6],inactive
same,outcome,[1],inactive
COc1ccc(/C=C/S(=O)(=O)NC(=O)c2ccc(C)cc2Cl)cc1,outcome,[1],inactive
CCCCCCc1ccc(O)cc1O,outcome,[1],inactive
O=c1[nH]c2ccc(S(=O)CCN3CCC(Cc4ccc(F)cc4)CC3)cc2o1 (stereo not given),outcome,[6],inactive
same,outcome,[1],inactive
COc1cccc(-c2ccc(/C=C\CN3CCCCCC3)cc2Cl)c1,outcome,[6],inactive
same,outcome,[1],inactive
COCCOc1cc2cc(C(=O)NC3CCN(C(C)C)CC3)n(CC(=O)Nc3ccc(Cl)cn3)c2cn1,outcome,[6],inactive
same,outcome,[1],inactive
O=P(OC(CCl)CCl)(OC(CCl)CCl)OC(CCl)CCl,outcome,[4],inactive
same,outcome,[5],inactive
same,outcome,[6],inactive
same,outcome,[1],inactive
same,AC50,[7],18.2 µM (active)
same,outcome,[8],inactive
same,outcome,[9],inactive
same,AC50,[10],46.1 µM (active)
O=C(CCCCCCCCc1cccnc1)N1CCC(C=C(c2ccccc2)c2ccccc2)CC1,outcome,[6],inactive
same,outcome,[1],inactive
CC(C)c1cccc(C(C)C)c1N1C(=O)c2ccc(O)cc2C1=O,outcome,[6],inactive
same,outcome,[1],inactive
same,AC50,[7],15.7 µM (active)
same,outcome,[8],inactive
same,outcome,[9],inactive
same,AC50,[10],17.3 µM (active)
O=C(NS(=O)(=O)/C=C/c1ccccc1)c1ccc(F)cc1Cl,AC50,[11],7.49 µM (active)
same,AC50,[12],5.24 µM (active)
same,outcome,[13],inactive
CN(C)c1ccc(Cc2ccc(N(C)C)cc2)cc1,outcome,[6],inactive
same,outcome,[1],inactive
Cc1[nH]cnc1C[C@H]1CCc2c(C)c3ccccc3n2C1=O,outcome,[6],inactive
same,outcome,[1],inactive
O=C(OC[C@H]1O[C@@H](OC(=O)c2cc(O)c(O)c(OC(=O)c3cc(O)c(O)c(O)c3)c2)[C@H](OC(=O)c2cc(O)c(O)c(OC(=O)c3cc(O)c(O)c(O)c3)c2)[C@@H](OC(=O)c2cc(O)c(O)c(OC(=O)c3cc(O)c(O)c(O)c3)c2)[C@@H]1OC(=O)c1cc(O)c(O)c(OC(=O)c2cc(O)c(O)c(O)c2)c1)c1cc(O)c(O)c(OC(=O)c2cc(O)c(O)c(O)c2)c1,outcome,[6],inactive
same,outcome,[1],inactive
CC(C)=CCC/C(C)=C\CO,outcome,[14],inactive
same,outcome,[11],inactive
same,outcome,[12],inactive
same,outcome,[15],inactive
same,AC50,[16],61.5 µM (active)
same,AC50,[17],57.7 µM (active)
same,outcome,[18],inactive
same,outcome,[13],inactive
same,outcome,[19],inactive
same,outcome,[20],inactive
CCOc1cccc(-n2cc(C(=O)N3CCN(c4cc(C(=O)O)c5ccccc5c4)CC3)nc2-c2ccc(C)cc2)c1,AC50,[6],83.6 µM (active)
same,AC50,[1],6.27 µM (active)
CN(C)c1ccc(N=NS(=O)(=O)O)cc1,outcome,[1],inactive
CCCCC(CC)COC(=O)c1ccc(C(=O)OCC(CC)CCCC)cc1 (stereo not given),outcome,[11],inactive
same,outcome,[12],inactive
same,outcome,[15],inactive
same,outcome,[13],inactive
same,outcome,[19],inactive
Fc1ccccc1[C@@H](F)COC1CCC(Nc2ncnc3[nH]ncc23)CC1 (stereo not given in full),AC50,[6],89.1 µM (active)
same,AC50,[1],9.92 µM (active)
O=C(O)c1cccc(N(Cc2cccnc2)c2ccc(OC(F)F)c(OC(F)F)c2)c1,outcome,[1],inactive
Cn1c(=O)cc(Oc2ccc(F)cc2F)c2cnc(NCC(C)(C)O)nc21,outcome,[1],inactive
O=C(O)c1cc(N=Nc2ccc(S(=O)(=O)Nc3ccccn3)cc2)ccc1O,outcome,[6],inactive
same,outcome,[1],inactive
Clc1nc(Cl)c(Cl)c(Cl)c1Cl,outcome,[2],inactive
same,outcome,[4],inactive
same,outcome,[5],inactive
same,outcome,[6],inactive
same,outcome,[1],inactive

# Source: PubChem BioAssay (EPA / NIEHS)
